Shown are actives, neighbours in structure and some others; about 6.2% of the full set was active somewhere.
RORg inh = blocks mouse ROR gamma transcriptional activity; P51450; Drosophila S2 Gal4-RORgamma UAS-luciferase reporter, 20 h; Potency, µM (titrated, usually from 53.6 µM), without a hit: top-dose activity change, negative = inhibition, usual class: inhibitors; 310,000 tested, 5.4% active; AID 2551; further: nearly all actives have a fitted effect of over 60% in size
Target sequence (P51450 whole entry, looked up, the tested form may be a part): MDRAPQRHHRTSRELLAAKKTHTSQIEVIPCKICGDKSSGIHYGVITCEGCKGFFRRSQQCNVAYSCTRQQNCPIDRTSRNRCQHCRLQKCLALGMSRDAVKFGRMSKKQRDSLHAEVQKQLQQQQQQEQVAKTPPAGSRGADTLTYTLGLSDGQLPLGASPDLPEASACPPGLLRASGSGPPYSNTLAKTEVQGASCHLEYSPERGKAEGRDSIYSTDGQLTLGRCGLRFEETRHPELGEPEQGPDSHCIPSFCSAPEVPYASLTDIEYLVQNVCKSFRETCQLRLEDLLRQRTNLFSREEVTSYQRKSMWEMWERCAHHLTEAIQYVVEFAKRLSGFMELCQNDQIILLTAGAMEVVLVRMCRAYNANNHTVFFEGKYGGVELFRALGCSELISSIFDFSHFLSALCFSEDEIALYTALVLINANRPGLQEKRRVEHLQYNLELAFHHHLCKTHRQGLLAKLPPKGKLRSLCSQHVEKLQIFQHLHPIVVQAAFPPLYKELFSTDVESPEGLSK
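Luminescence from a UAS-regulated Photinus luciferase reporter in stably transfected Drosophila Schneider cells is measured; decreased signal marks ROR gamma inhibition. Fusion expression is induced by 700 uM copper sulfate for 20 hr.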
KinaseGlo FLuc = blocks Kinase-Glo luciferase, a counter-screen artifact; Q27757; Kinase-Glo luciferase, ATP luminescence, 8 min; Potency, µM (top dose mostly 38.3 µM), for the others: top-dose activity change, negative = inhibition, hits mostly inhibitors; 200,000 tested, 0.28% active; AID 1379; further: nearly all actives have a fitted effect of over 60% in size
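Luminescence was the read-out, taken after 8-minute incubation at ambient temperature. Luciferase turned over luciferin with 10 uM ATP in imidazole pH 7.2 buffer containing KCl, MgCl2, Tween 20 and BSA.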
VP16 counter = Gal4-VP16 reporter inhibition counter-screen; Drosophila S2 Gal4-VP16 UAS-luciferase, luminescence, 20 h; Potency, µM (highest dose often 53.6 µM), for inactives: at the highest dose activity, negative = inhibition, actives largely listed as inhibitors; 310,000 tested, 3.5% active;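 further: Gal4-VP16 expression switched on by copper sulfate through the metallothionein promoter; nearly all actives have a fitted effect of over 50% in size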
Active calls of the source: *; ? = inconclusive; . = not tested or not shown; [ ] = remark or other dose. The call rests on the fitted dose curve; in most records, active means well fitted curve in the direction sought with a large enough effect; inconclusive means small, poorly fitted or top-dose-only effect, or another doubt; inactive means no such curve, though single readings can be large; an effect the other way counts as inactive or inconclusive. On the % scale 0 is the no-effect control and ±100 the full control effect; potency means the concentration at half of the fitted maximal effect.

SMILES	RORg inh	KinaseGlo FLuc	VP16 counter
CN(C)CCCO[C@H]1C([C@H](O)CO)O[C@@H]2OC(C)(C)O[C@@H]21 (stereo not given in full)	.	-6%	.
COc1ccc(NC2=Nc3cccc4cccc2c34)cc1	13µM*	-1%	?
CCCC(=O)NC(=S)Nc1ccc(Cl)cn1	3.5µM*	-2%	6.3µM*
O=C(N/N=C/c1cc(Cl)c(O)c(Cl)c1)c1cc2c(ccc3ccccc32)o1	-3%	.	-14%
O=C1[C@H]2CCC=C[C@H]2[C@H](c2ccccc2Br)N1Cc1ccccc1	18%	-1%[39.9 µM]	-3%
CCOc1ccc(NC(=O)C(CC(=O)O)Cc2ccccc2)cc1 (stereo not given)	-1%	3%	2%[10 µM]
O=C(COc1ccccc1C(=O)c1cnn(-c2ccccc2)c1)Nc1ccccc1	?	-8%	-20%
Fc1ccc(N2CCN(c3nc(CN4CCOCC4)nc4scc(-c5ccccc5)c34)CC2)cc1	10µM*	1%	-20%
CCN1CCN(C(=S)NCCc2ccccc2)CC1	4%	0%	22%
Cc1cc(OCC(=O)Nc2ccncc2)ccc1[N+](=O)[O-]	5µM*	-5%	?
O=C(CCCc1nc2ccccc2s1)N1CCN(c2ccccc2F)CC1	48%	-2%	2%
S=C(Nc1ccc2nc(-c3ccccn3)c(-c3ccccn3)nc2c1)N1CCOCC1	-27%	-1%	-6%
CCCCCC1OC1C/C=C\C/C=C\C/C=C\CCCC(=O)O (stereo not given)	-14%	0%	-3%
O=C(NCc1n[nH]c(=S)n1-c1ccc(Cl)c(Cl)c1)c1ccco1	?	.	-13%
S=C(N/N=C/c1ccc2ncccc2c1)Nc1ccccc1	1.3µM*	-4%	?
COC(c1ccccc1)(c1ccccc1)C(Oc1nccc(C)n1)C(=O)O (stereo not given)	12%[1.91 µM]	.	5%
O=C(COc1ccccc1)NC(=S)Nc1ccc(Br)cn1	13µM*	.	?
CN(C)/C=C(\C=O)c1cccc(Cl)c1	9%	1%	-1%[10 µM]
Cc1cc2ccc(=O)oc2cc1OC[C@@H](O)C(C)(C)O	-20%	4%	2%
Cc1nn(C)cc1/C=N/NC(=O)Cn1nccc1C	-23%	-1%	-2%
Oc1ccccc1C(Nc1nccs1)c1ccc2cccnc2c1O (stereo not given)	?	.	5µM*
Cc1sc2nc(SCC(=O)c3cc(C)n(CC4CCCO4)c3C)n(C(C)C)c(=O)c2c1C (stereo not given)	?	-4%	11µM*
O=C(COc1ccccc1)Nc1ccccc1F	-7%	.	-9%
CCS(=O)(=O)N1CCN(c2ncnc3sc(C)c(C)c23)CC1	21%	-4%	10%
CCN1CCCc2cc(CN(CCN3CCOCC3)C(=S)Nc3ccc(OC)cc3)ccc21	?	0%	0%[10 µM]
SMILES	RORg inh	KinaseGlo FLuc	VP16 counter
CC1=CC(=O)c2c(O)ccc(O)c2C1=O	-7%	.	-24%
CN(C)CCNC(=O)/C=N/O	-11%	5%	-2%
CCCCn1c(C23CC4CC(CC(C4)C2)C3)n[nH]c1=S	2.8µM*	.	3.2µM*
CC(C(=O)NCC1CCCCC1)N1CCN(S(=O)(=O)c2ccccc2F)CC1 (stereo not given)	22%	3%	-10%
Cc1cc(C)cc(Nc2nc3ccccc3c(=O)[nH]2)c1	-41%	1%	-1%
CCOc1ccc(CC(=O)N/N=C/c2cccnc2)cc1	16%	.	-9%
C/C(=N\NC(=O)c1ccc(Cl)cc1)c1ccc(Br)s1	0.35µM*	-1%	1.1µM*
CN(C)c1ccc(NC(=O)/C=C/c2ccccc2Cl)cc1	0.056µM*	0%	-10%
Cc1ccc(/C=C2\SC(=S)N(CCCC(=O)Nc3ccccc3C(=O)O)C2=O)cc1	-27%	.	?
COc1cccc(/C=N/NC(=S)NC2CC3CC2C2C=CCC32)c1O (stereo not given)	8.9µM*	.	?
N#Cc1ccc(CN2CCCC3(CCN(C(=O)c4cc(C(F)(F)F)cc(C(F)(F)F)c4)CC3)C2)cc1	-15%	0%	6%
CCN(CC)c1ccc(NC(=O)Cn2cc3c(n2)CCC(C)C3)c(C)c1 (stereo not given)	-54%	-1%	11µM*
CCOC(=O)c1ccc(NC(=O)NCCc2ccccc2OC)cc1	?	-6%	?
CC1CCN(C(=O)c2ccc(N3C(=O)C4CCC(C)CC4C3=O)cc2)CC1 (stereo not given)	-20%	.	-6%
CCOc1ccccc1N(CC(=O)Nc1ccc(S(=O)(=O)N2CCCC2)cc1)S(C)(=O)=O	7%	.	4%
O=C(O)CCCCCCCCc1cn(CC2CCCCC2)nn1	4.5µM*	.	1.8µM*
COCCSc1ccccc1C(=O)Nc1nncs1	-41%	-4%	16%
Cc1cccc(NC(=S)NC(C)C(c2cccs2)N2CCN(C)CC2)c1C (stereo not given)	?	.	-9%

Bioassay records (PubChem)
